# USP17 block: inhibitors of human USP17 deubiquitinase; A8MUK1; purified USP17, Ub-rhodamine cleavage fluorescence, 3 h; inhibition, % at 50 µM; hit rate 6.5% among 47,000
# Target sequence (A8MUK1 whole entry, looked up): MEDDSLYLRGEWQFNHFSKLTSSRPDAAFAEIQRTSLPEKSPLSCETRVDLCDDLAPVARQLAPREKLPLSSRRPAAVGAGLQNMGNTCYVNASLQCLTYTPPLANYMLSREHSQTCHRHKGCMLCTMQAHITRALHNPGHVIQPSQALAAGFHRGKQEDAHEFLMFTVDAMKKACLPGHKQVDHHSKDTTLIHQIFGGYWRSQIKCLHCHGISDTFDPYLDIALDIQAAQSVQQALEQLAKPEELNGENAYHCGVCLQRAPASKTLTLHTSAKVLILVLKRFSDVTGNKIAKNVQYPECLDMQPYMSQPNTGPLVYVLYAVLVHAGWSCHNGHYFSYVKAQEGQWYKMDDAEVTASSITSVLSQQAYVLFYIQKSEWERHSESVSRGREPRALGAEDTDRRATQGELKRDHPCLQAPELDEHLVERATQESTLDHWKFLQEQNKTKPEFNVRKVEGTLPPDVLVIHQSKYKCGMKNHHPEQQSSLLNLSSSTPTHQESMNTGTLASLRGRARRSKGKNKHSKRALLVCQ
# USP30 block: human USP30 deubiquitinase inhibition | inhibition, % at 25 µM | hit rate 5.3% among 47,000 | Q70CQ3 | purified USP30, Ub-rhodamine cleavage fluorescence
# USP28 block: human USP28 deubiquitinase inhibition; Q96RU2; purified USP28, Ub-rhodamine cleavage fluorescence, 30 min; inhibition, % at 25 µM; hit rate 3% among 47,000; AID 1645857
# * = called active by the depositor; i = inactive; nt = no result given. The list is not random: actives were taken first. Their share in the collection is about 11%. Rule as the data show it: active = inhibition above about 30%; inactive = the rest.
SMILES,USP17 block,USP30 block,USP28 block
COCc1cc(Sc2ccc(OC)cc2)nc(-c2ccccc2)n1,1,3,0
Cc1cc(N2C(=O)OCC2Cc2ccccc2)nc(C2CCNCC2)n1 (configuration not stated),-20,3,-1
CSc1cccc(NC(=O)C2C3C=CC4(O3)C2C(=O)N(Cc2ccc(C)cc2)C4C(=O)NC2CCCCC2)c1 (configuration not stated),50*,18,10
Cn1c(=O)c(C(=O)Nc2ccc(F)c(Cl)c2)cc2cccnc21,14,11,9
COc1ccc(-c2cc(C(=O)NC3CC3)nn2C2CCS(=O)(=O)C2)cc1 (configuration not stated),6,17,0
O=C(c1ccccc1)N1CCCC(c2nn(CCOc3ccccc3)c3nccnc23)C1 (configuration not stated),-3,25,14
CCOc1ccc(NC(=O)CSC2=NC3(CCCC3)Nc3ccccc32)cc1,30*,-59,-6
O=C(Cn1cc(-c2nnco2)c2ccccc21)NC1CCCCCC1,38*,-9,-6
Cc1c(C)n(C)c2ccc(C(=O)N3CCN(c4ccccn4)CC3)cc12,-18,-105,-25
Cc1cccc(C(=O)N2CCC(C(=O)c3ccc4c(c3)OCCO4)CC2)c1,7,26,30*
O=C(O)c1c(CNC2CCCCC2)c2ccccc2n1Cc1cccc(F)c1,-4,-32,-6
Cc1ccccc1CN1CCN(Cc2c[nH]c3ccccc23)CC1,-2,8,10
Cc1nc2ccc(NC(=O)COc3ccccc3[N+](=O)[O-])cc2s1,nt,57*,6
Cc1ccc(NC(=O)Cn2c3ncccc3c(=O)n2-c2cccc(Cl)c2)cc1,0,-23,-2
COC(=O)C1(Cc2ccc(O)cc2)OC(=O)C(O)=C1c1ccc(O)cc1 (configuration not stated),85*,70*,78*
CCCCC(C(=O)O)C(C)C(=O)O (configuration not stated),2,21,8
CCc1cnc(N2CCO[C@@H]3CN(Cc4nccs4)CC[C@@H]3C2)nc1,-38,-133,-34
O=C(COc1ccc(N2CC(C(=O)NCc3ccc4c(c3)OCO4)CC2=O)cc1)Nc1ccc(Cl)cc1 (configuration not stated),36*,15,5
O=C(Cc1nnc(-c2cnccn2)o1)Nc1cccc(C(F)(F)F)c1,-2,-13,-3
COc1ccccc1NC(=O)NC1CCN(c2ccc(F)cc2)C1=O (configuration not stated),8,-39,0
Cc1ccc(S(=O)(=O)N2CC(C)C(=O)Nc3ccccc32)cc1 (configuration not stated),-6,-8,-1
Cc1cc2c(cc1C)NC(CC(=O)Nc1ccc(O)cc1)C(=O)N2 (configuration not stated),64*,-50,24
COc1ccc(S(=O)(=O)c2nnn(-c3cccc(C)c3)c2C)cc1,4,15,10
C[C@]12C(=O)N(c3ccc(C(=O)NCc4ccco4)cc3)C(=O)N1CCc1c2[nH]c2ccccc12,22,10,4
Cc1cccc(O)c1-c1nc2c(-c3nc4c(C(=O)O)cccc4o3)cccc2o1,47*,-8,17
SMILES,USP17 block,USP30 block,USP28 block
Cc1ccc(C(=O)NCCn2c(-c3ccncc3)nc3cccnc32)cc1F,-17,-65,-28
O=C(NCc1ccc(Cl)cc1)NCc1nnnn1-c1ccccc1,5,10,13
CN1CC(c2nc3ccccc3n2CCCc2ccccc2)CC1=O (configuration not stated),-8,-7,-7
O=c1c2nc(-c3ccc(F)cc3)cn2ccn1-c1ccc2c(c1)CCC2,-7,-64,-25
O=C(Cn1nnc2ccccc21)Nc1nc2ccccc2s1,14,nt,nt
Cc1noc(C2CCCCN2Cc2cc(=O)n3ccccc3n2)n1 (configuration not stated),1,15,0
Cc1ccc(Nc2nc(C(=O)N3CCN(c4ccccn4)CC3)cc3occc23)cc1Cl,15,-70,9
COc1ccc2cc(-c3nc4cc(C)ccn4c3NCc3ccccc3)c(=O)[nH]c2c1,nt,-413,-220
CC(C)=CCC[C@@](C)(O)[C@@H]1CC[C@@](C)(O)[C@H]1C,7,33*,3
O=C1CC(c2ccco2)Cc2nc3nc(-c4ccncc4)nn3cc21 (configuration not stated),-5,-49,4
Cc1ccc2c(c1)C(Cc1ccccc1)C(=O)N2 (configuration not stated),2,23,8
O=C(c1cc(-c2ccc(Cl)cc2)n[nH]1)N1CCN(c2ccc(N3CCOCC3)nn2)CC1,2,-1,14
COc1ccc(-c2cc(-c3nnc(CSc4nnc(C)n4-c4ccccc4)o3)c3ccccc3n2)cc1OC,36*,-7,-1
Nc1ncnc2c1ncn2[C@@H]1O[C@H](CO)C[C@@H]1O,50*,29,44*
O=C(NCCN1CCOCC1)C1CCN(S(=O)(=O)c2ccc(Cl)cc2)CC1,14,35*,6
O=C(COc1ccccc1F)Nc1ccc2c(c1)CN(C(=O)c1ccco1)CC2,26,27,41*
CCOc1cc(=O)c(C(=O)Nc2ccc(C#N)cc2)nn1-c1ccccc1,-3,0,-10
CC(C)Cc1cc(C(=O)N2CCCC2c2ccnc(=O)[nH]2)n(C)n1 (configuration not stated),-2,-72,-7
Cc1nc2ccccc2c(-c2ccccc2)c1C(=O)Nc1ccccc1,8,38*,16
O=C1CC(c2noc(-c3ccco3)n2)CN1Cc1ccccc1 (configuration not stated),-8,-51,-11
COc1ccc(NC(=O)c2ccc(-c3ccc(N4CCCC4)nn3)cc2)c(OC)c1,41*,6,13
Cc1cccc2nc(C(=O)Nc3cccc(C(N)=O)c3)cn12,21,11,0
CCN1C(=O)[C@H]2CN(C(C)=O)C[C@H]2C12CCN(C(=O)Nc1ccc(Cl)cc1)CC2,-11,-16,2
CCNc1cc(N2CCCC(CCC(=O)N3CCC4(CC3)OCCO4)C2)ncn1 (configuration not stated),-8,11,-4
Clc1ccccc1CN1CCC(c2nnc(-c3cccnc3)o2)CC1,-5,-2,-2
SMILES,USP17 block,USP30 block,USP28 block
Nc1ncnc2c1c(-c1ccccc1)c(-c1ccccc1)n2CCc1ccc(F)cc1,44*,45*,0
Cc1ccc(CNC(=O)Cn2c(N3CCCCC3)nc(C)cc2=O)cc1,41*,36*,23
Cc1cccc(C(=O)Nc2ccc3c(c2)nc(CSc2nccc(C)n2)n3C)c1,5,26,93*
COC(=O)c1cccc2nc3c(C(C)O)cccc3nc12 (configuration not stated),-68,-26,-41
O=C(c1cc2occc2c(Nc2ccc(F)cc2)n1)N1CCN(c2ccccn2)CC1,34*,27,13
O=C(COc1ccccc1-c1nnc(-c2ccccc2)o1)NCc1ccc(F)cc1,22,23,11
O=C(Cn1cnc(S(=O)(=O)N2CCCC2)c1)NCc1ccccc1Cl,-9,0,-5
Cc1ccc(C(=O)CCC(=O)N2CCCC(c3[nH]nc4nccnc34)C2)cc1C (configuration not stated),-16,i,-183
C[C@]12C(=O)N(c3ccccc3C(=O)NC3CCCC3)C(=O)N1CCc1c2[nH]c2ccccc12,13,26,0

# High-throughput results from PubChem BioAssay.
